In PubChem BioAssay AID588590 (National Center for Advancing Translational Sciences (NCATS), 2011):
Several values for one entry are separate records, joined by “and”; a condition that tells them apart may be missing. Equal entries are not always repeated. Screen size: about 390,000 compounds; about 4,000 (1%) were called active. Entries that show only a call come without a potency. Not shown: some 7% with an inconclusive outcome. The sample holds actives, similar compounds and a random draw of the others, so the mix is not that of the screen. Calls come from the whole dose curve; as a rule, active = well fitted inhibition curve with a large enough effect; inconclusive = small, poorly fitted or top-dose-only effect, or another doubt; inactive = no such curve, though single readings can be large or run the other way.

These compounds were tested against DNA polymerase iota (Homo sapiens) (UniProt Q9UNA4) (assay: qHTS for Inhibitors of Polymerase Iota). Conditions: Pol iota fluorescent replication assay, 10 min; series mostly up to 115 µM.
How it was run: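 Fluorescent replication assay read twice, at 0 min and 10 min after adding 50 nM (final) substrate. Enzyme (10 nM) and compounds were first incubated 15 min at room temperature; enzyme-free buffer wells were negative controls.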
Potency is the fitted concentration of half-maximal effect.

Sequence of DNA polymerase iota (Homo sapiens) (Q9UNA4 whole entry, looked up): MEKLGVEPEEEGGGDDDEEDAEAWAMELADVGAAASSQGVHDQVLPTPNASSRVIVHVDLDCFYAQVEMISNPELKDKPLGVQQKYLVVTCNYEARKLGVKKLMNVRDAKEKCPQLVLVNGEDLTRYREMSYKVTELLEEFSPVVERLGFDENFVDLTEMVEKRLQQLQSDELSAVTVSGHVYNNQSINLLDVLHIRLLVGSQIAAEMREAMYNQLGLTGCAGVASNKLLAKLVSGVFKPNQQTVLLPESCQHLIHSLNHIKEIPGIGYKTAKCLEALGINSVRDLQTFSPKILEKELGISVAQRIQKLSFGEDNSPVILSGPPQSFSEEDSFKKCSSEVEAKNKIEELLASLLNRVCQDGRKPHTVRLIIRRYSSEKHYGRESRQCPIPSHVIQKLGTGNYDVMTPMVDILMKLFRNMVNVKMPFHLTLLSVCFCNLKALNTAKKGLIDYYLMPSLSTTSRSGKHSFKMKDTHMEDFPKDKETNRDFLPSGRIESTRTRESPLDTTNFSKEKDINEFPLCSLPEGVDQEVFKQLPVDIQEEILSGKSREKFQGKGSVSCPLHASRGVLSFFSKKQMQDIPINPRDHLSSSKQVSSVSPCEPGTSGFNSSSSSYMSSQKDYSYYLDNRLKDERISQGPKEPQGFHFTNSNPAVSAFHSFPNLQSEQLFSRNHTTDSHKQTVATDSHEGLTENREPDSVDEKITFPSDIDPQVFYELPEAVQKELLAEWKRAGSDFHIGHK

Structure (SMILES)	Potency
COC(=O)c1ccc(NC(=O)c2cccc3c2C(=O)N(C2CCCCC2)C3)cc1	inactive
OC[C@H]1O[C@@H](n2cnc3c(NC4CCCC4)ncnc32)[C@H](O)[C@H]1O	inactive
COc1ccccc1OC(C)C(=O)Nc1ccc(S(=O)(=O)Nc2nccs2)cc1 (stereo unspecified)	inactive
CCn1cc(C(=O)N(C)Cc2ccccc2)c(=O)c2cc(S(=O)(=O)N3CCCCCC3)ccc21	inactive
COc1ccc(C2Nc3ccc(NC(=O)COC(C)=O)cc3C(=O)N2Cc2ccccc2)cc1COc1ccc(NC(C)=O)cc1 (stereo unspecified)	inactive
COc1cccc(-c2nn(-c3ccccc3)cc2/C=C(\C#N)C(=O)NCCCn2ccnc2)c1	inactive
Cc1ccc(S(=O)(=O)N(C)C)cc1NC(=O)C1Cc2ccccc2CN1C(=O)c1ccco1 (stereo unspecified)	22.4 µM (active)
O=C(O)CSCC(=O)Nc1ccc(C(F)(F)F)cc1	inactive
Cc1cc(=O)oc2c(C)c(OCC(=O)NCCN3CCOCC3)ccc12	inactive
O=C(COC(=O)c1ccccc1C(=O)N1CCN(c2ccccc2)CC1)NCc1ccccc1	inactive
CCC(=O)Nc1ccc(C(=O)NNC(=O)c2ccc(Cl)cc2)cc1	inactive
CC(=O)c1ccc(S(=O)(=O)Nc2ccc(-c3ccc4nncn4n3)cc2)cc1	50.1 µM (active)
O=C(CSc1nc2ccccc2c(=O)[nH]1)Nc1nc(-c2ccc(Br)cc2)cs1	6.31 µM (active)
CCCn1c2ccccc2c2cnn(CC(=O)N3CCCC(C(=O)OCC)C3)c(=O)c21 (stereo unspecified)	inactive
COC(=O)c1ccc(C(NC(=O)OCc2ccccc2)/C(C)=C/[C@@H](C)C(=O)NCc2ccc(OC)c(OC)c2)cc1 (stereo partly specified)	inactive
CC(=O)c1ccc(S(=O)(=O)N2CCC3(CC2)OCCO3)cc1	inactive
COc1cc(OC)cc(C(=O)Nc2ccc3nc(Nc4cccc(C(F)(F)F)c4)cc(C)c3c2)c1	inactive
CSc1n[nH]c(-c2ccco2)n1	inactive
COc1ccc(C(=O)n2nc(-c3ccc(Cl)cc3)nc2N)cc1OC	inactive
CN(N=O)c1ccc(C=C2c3ccccc3-c3ccccc32)cc1	inactive
OCCN1CCOCCOCCN(CCO)CCN(CCO)CC1	inactive
C[N+](C)(CCCCCC[N+](C)(C)CCCN1C(=O)c2cccc3cccc(c23)C1=O)CCCN1C(=O)c2cccc3cccc(c23)C1=O	2.24 µM (active) and 20 µM (active)
O=C(Cc1ccc([N+](=O)[O-])cc1)N/N=C/c1ccco1	inactive
CCOC(=O)N1CCC(c2cc(=O)n(-c3ccccc3)[nH]2)CC1	1.41 µM (active)
COc1ccccc1CNC(=O)c1ccc(CS(=O)c2ccccc2Cl)o1 (stereo unspecified)	inactive
Cc1nnc(SCC2=C(C(=O)O)N3C(=O)C(NC(=O)Cn4nc(C)c(Cl)c4C)C3SC2)s1 (stereo unspecified)	inactive
